# Results published in PubChem BioAssay.
# Results filed as inconclusive are left out. For some of these results: Measured potencies and affinities stand elsewhere. Activity calls are given as the source filed them. Unless noted, no rule for the calls is given here.
# Assays:
# [1] = antimalarial activity against Dd2 strain (AID 2302;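 active = growth inhibition above 50% at the single 2 µM test dose, taken to imply half-maximal potency below 2 µM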;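 also: 0% = DMSO untreated growth and 100% = chloroquine plus artemisinin killed control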); details: P. falciparum Dd2 in RBCs, LDH growth readout, 72 h; at 2 µM; stronger effect = higher value
# [2] = HepG2 cytotoxicity, primary screen, cytotoxicity control for P. falciparum antimalarial project, cell-based, ATP luminescence (AID 2303;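 active = inhibition above 50%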;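 also: 0% = DMSO wells and 100% = digitonin-killed cells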); details: HepG2 viability, 24-48 h, at 10 µM, stronger effect = higher value
# [3] = molecular target: L-lactate dehydrogenase (Plasmodium falciparum (isolate CDC / Honduras)) (UniProt Q27743); experiment: PfLDH activity inhibition – cell lysate, 3D7 strain, counter-screen for P. falciparum growth inhibition project (AID 2304);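 also: 0% = vehicle and 100% = reference inhibitor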; details: P. falciparum 3D7 crude extract, LDH APAD/NBT absorbance; at 2 µM; stronger effect = higher value
# Sequence of L-lactate dehydrogenase (Plasmodium falciparum (isolate CDC / Honduras)) (Q27743 whole entry, looked up): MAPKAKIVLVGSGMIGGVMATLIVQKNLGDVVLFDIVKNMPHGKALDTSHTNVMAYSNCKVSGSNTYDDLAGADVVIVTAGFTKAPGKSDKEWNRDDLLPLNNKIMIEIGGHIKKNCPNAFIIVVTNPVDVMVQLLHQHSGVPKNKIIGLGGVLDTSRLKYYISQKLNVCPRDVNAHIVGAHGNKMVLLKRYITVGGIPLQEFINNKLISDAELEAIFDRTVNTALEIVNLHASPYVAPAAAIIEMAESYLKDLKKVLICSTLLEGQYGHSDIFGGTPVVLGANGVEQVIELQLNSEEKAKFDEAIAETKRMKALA
# [4] = inhibition of 3D7 malaria parasite growth – strain 3D7 (AID 2306);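 also: 0% = DMSO wells and 100% = chloroquine plus artemisinin control wells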; details: P. falciparum 3D7 erythrocytic growth, LDH absorbance, 72 h; at 2 µM; stronger effect = higher value
# [5] = molecular target: Plasmodium falciparum protein kinase 6 (PK6, PF3D7_1337100) (UniProt Q8IDW1); experiment: PfPK6 kinase inhibitors, biochemical, TCAMS library (AID 1159586); details: recombinant PfPK6, Kinase-Glo ATP depletion luminescence
# Sequence of Plasmodium falciparum protein kinase 6 (PK6, PF3D7_1337100) (Q8IDW1 1-305): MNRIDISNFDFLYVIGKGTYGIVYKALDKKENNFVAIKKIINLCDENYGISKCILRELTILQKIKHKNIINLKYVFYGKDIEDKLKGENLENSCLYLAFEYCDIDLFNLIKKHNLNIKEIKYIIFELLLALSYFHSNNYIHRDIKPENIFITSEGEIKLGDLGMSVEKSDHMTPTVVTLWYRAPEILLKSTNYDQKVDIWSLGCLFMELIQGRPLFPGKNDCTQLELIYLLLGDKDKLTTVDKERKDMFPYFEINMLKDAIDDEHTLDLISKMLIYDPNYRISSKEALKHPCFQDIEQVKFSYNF
# [6] = molecular target: Protein kinase 7 (PK7), Plasmodium falciparum 3D7 (PF3D7_0213400) (UniProt Q7YTF7); experiment: inhibition of Plasmodium PK7 catalytic activity – biochemical, TCAMS antimalarial set, Kinase-Glo luminescence (AID 1159587); details: recombinant PfPK7, Kinase-Glo ATP depletion luminescence
# Sequence of Protein kinase 7 (PK7), Plasmodium falciparum 3D7 (PF3D7_0213400) (Q7YTF7 1-343): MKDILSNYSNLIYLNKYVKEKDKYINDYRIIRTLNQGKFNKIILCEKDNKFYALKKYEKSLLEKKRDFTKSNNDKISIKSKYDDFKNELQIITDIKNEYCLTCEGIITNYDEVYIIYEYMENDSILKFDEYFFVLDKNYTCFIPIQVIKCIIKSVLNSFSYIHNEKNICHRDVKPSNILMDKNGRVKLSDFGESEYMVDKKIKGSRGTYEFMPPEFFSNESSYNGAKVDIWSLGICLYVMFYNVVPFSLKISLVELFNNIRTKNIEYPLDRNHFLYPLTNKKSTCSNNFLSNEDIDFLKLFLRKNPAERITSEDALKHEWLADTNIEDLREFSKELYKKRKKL
# [7] = molecular target: Calcium-dependent protein kinase 4 (Plasmodium falciparum (isolate 3D7)) (UniProt Q8IBS5); experiment: PfCDPK4 kinase inhibitors, biochemical, TCAMS library (AID 1159588; cut-off not given, nearly all actives have IC50 up to about 0.91 µM); details: recombinant PfCDPK4, Kinase-Glo ATP depletion luminescence
# Sequence of Calcium-dependent protein kinase 4 (Plasmodium falciparum (isolate 3D7)) (Q8IBS5 whole entry, looked up): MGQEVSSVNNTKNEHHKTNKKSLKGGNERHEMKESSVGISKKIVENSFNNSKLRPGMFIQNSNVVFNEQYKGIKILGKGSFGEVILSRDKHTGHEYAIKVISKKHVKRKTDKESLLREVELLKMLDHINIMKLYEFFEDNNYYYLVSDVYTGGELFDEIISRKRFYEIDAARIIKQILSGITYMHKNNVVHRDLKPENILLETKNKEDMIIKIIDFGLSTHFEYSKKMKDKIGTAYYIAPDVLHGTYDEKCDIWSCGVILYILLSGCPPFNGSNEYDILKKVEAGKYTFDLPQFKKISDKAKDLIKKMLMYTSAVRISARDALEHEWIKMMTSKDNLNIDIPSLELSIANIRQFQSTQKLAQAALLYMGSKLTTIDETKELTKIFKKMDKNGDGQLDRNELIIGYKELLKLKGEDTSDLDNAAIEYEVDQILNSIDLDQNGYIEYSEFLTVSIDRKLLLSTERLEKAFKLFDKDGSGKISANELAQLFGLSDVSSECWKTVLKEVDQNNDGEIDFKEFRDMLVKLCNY
# [8] = system: Aerobactin synthetase IucA (Klebsiella pneumoniae); experiment: IucA aerobactin synthetase inhibitors, biochemical, Tocris library, absorbance (AID 1345561); details: purified IucA enzyme assay, absorbance (OD) read-out; stronger effect = lower value;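 tested at 8 µM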;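 also: 100% = enzyme without compound and 0% = no enzyme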
# [9] = growth inhibition of DIPG glioma cells, dose response, cell-based, SU-DIPG-XVII, MIPE5.0, CellTiter-Glo, qHTS (AID 1347060; cut-off not given, nearly all actives have AC50 up to about 26 µM;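 also: cells exposed to compound for 48 hours before viability readout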); details: SU-DIPG-XVII viability, CellTiter-Glo ATP luminescence
# [10] = growth inhibition of DIPG glioma cells, dose response, cell-based, SU-DIPG-XIII, MIPE4.0, CellTiter-Glo, qHTS (AID 1347061; cut-off not given, nearly all actives have AC50 up to about 37 µM;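 also: cells exposed to compound for 48 hours before readout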); details: SU-DIPG-XIII viability, CellTiter-Glo ATP luminescence
# [11] = growth inhibition of DIPG glioma cells, dose response, cell-based, JHH-DIPG-1, MIPE4.0, CellTiter-Glo, qHTS (AID 1347062; cut-off not given, nearly all actives have AC50 up to about 27 µM;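 also: cells exposed to compound for two days before readout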); details: JHH-DIPG-1 viability, CellTiter-Glo ATP luminescence
# [12] = growth inhibition of DIPG glioma cells, dose response, cell-based, SU-DIPG-IV, MIPE4.0, CellTiter-Glo, qHTS (AID 1347063; cut-off not given, nearly all actives have AC50 up to about 30 µM;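 also: compound exposure lasted 48 hours before the viability readout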); details: SU-DIPG-IV viability, CellTiter-Glo ATP luminescence
# [13] = growth inhibition of DIPG glioma cells, dose response, cell-based, SU-DIPG-XIII, MIPE5.0, CellTiter-Glo, qHTS (AID 1347064; cut-off not given, nearly all actives have AC50 up to about 23 µM;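 also: cells exposed to compound for 48 hours before the viability read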); details: SU-DIPG-XIII viability, CellTiter-Glo ATP luminescence
# [14] = viability loss in pontine glioma line – cell-based, SU-DIPG-XXV, MIPE5.0, CellTiter-Glo, qHTS, dose response (AID 1347065; cut-off not given, nearly all actives have AC50 up to about 26 µM;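 also: cells exposed to compound for 48 hours before ATP readout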); details: CellTiter-Glo ATP luminescence
# [15] = SU-DIPG-VI glioma cell viability, MIPE4.0 library, CellTiter-Glo luminescence, qHTS (AID 1347066; cut-off not given, nearly all actives have AC50 up to about 30 µM;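 also: cells exposed to compound for 48 hours before readout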); details: CellTiter-Glo ATP luminescence
# [16] = JHH-DIPG-1 glioma cell viability, MIPE5.0 library, CellTiter-Glo luminescence, qHTS (AID 1347067; cut-off not given, nearly all actives have AC50 up to about 26 µM;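 also: cells exposed to compound for 48 hours before readout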); details: JHH-DIPG-1 glioma viability, CellTiter-Glo ATP luminescence
# [17] = SU-DIPG-XXV glioma cell viability, MIPE5.0 library, qHTS (AID 1347068; cut-off not given, nearly all actives have IC50 up to about 30 µM;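 as to IC50: cells exposed to compound for 48 hours before viability readout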)
# [18] = sensitizers of A549 cells to miR-34 induction, primary screen, imaging, A549 dox-inducible miR-34, nuclei and caspase counts (AID 1347080;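 active = compounds whose cell count with miR-34 switched on is under 0.7 times the count with it off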); details: A549 miR-34 inducible, Hoechst nuclei count, 48 h
# [19] = modifiers of HSF1 nuclear foci, imaging, Selleck Cancer Library (AID 1347162; in the data active = plate-normalised HSF1 focus index below about 0.46); details: human cells, at 10 µM; SSMD: measured here: HSF1 foci SSMD mean; cell count: measured here: cell number; plate-normalised HSF1 focus index: stronger effect = lower value
# [20] = viability rescue of complex I mutant cybrids, primary screen, cell-based, galactose medium, ATP luminescence (AID 1645843;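 active = z-score of at least 1.8 in each of two replicates, scored against plate mean and spread of sample wells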;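 also: positive z means more ATP and so rescue of galactose-driven cybrid death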); details: complex I mutant cybrid cells, 72 h, stronger effect = higher value
# [21] = phospholipid biosynthesis inhibitors in animal cells, primary screen, cell-based, LOPAC library, screen 4 (AID 1347384); details: phospholipid biosynthesis inhibition screen, at 10 µM
# [22] = stronger effect = lower value, cell number ratio, induced over uninduced
# [23] = measured here: relative caspase fold change +Dox/-Dox
# [24] = measured here: total cells with miR-34 induction, stronger effect = lower value
# [25] = measured here: total cells without miR-34 induction
smiles,measurement,setting,value
O=C(Nc1cccc(-c2nn3ccccc3c2-c2ccnc(Nc3cccc(-c4cnco4)c3)n2)c1)C1CCCCC1,growth inhibition,[1],99% (active)
same,inhibition,[2],71% (active)
same,inhibition,[3],-4% (inactive)
same,growth inhibition,[4],95% (active)
same,outcome,[5],inactive
same,outcome,[6],inactive
O=C(NCC(c1ccc(C(F)(F)F)cc1)N1CCCC1)c1cc(-c2ccncc2)c(-c2cccc(O)c2)o1 (stereo not given),growth inhibition,[1],53% (active)
same,inhibition,[2],9% (inactive)
same,inhibition,[3],0% (inactive)
same,growth inhibition,[4],95% (active)
same,outcome,[5],inactive
same,outcome,[6],inactive
CCn1c(-c2nonc2N)nc2c(-c3cccc(Cl)c3)ncc(OCCCNCc3cnc(C)nc3N)c21,growth inhibition,[1],48% (inactive)
same,inhibition,[2],21% (inactive)
same,inhibition,[3],3% (inactive)
same,growth inhibition,[4],93% (active)
same,outcome,[5],inactive
same,outcome,[6],inactive
Nc1ncc(-c2cn[nH]c2)cc1-c1nc2ncc(Cl)cc2[nH]1,growth inhibition,[1],70% (active)
same,inhibition,[2],40% (inactive)
same,inhibition,[3],1% (inactive)
same,growth inhibition,[4],100% (active)
same,outcome,[5],inactive
same,outcome,[6],inactive
same,outcome,[7],inactive
Cc1cccc2[nH]c(-c3cc(-c4cn[nH]c4)cnc3N)nc12,growth inhibition,[1],93% (active)
same,inhibition,[2],37% (inactive)
same,inhibition,[3],0% (inactive)
same,growth inhibition,[4],101% (active)
same,outcome,[5],inactive
same,outcome,[6],inactive
same,outcome,[7],inactive
CC(C)(CNC(=O)[C@H]1CCCCN1)c1nc(-c2ccc(Cl)c(O)c2)c(-c2ccncc2)[nH]1,growth inhibition,[1],98% (active)
same,inhibition,[2],6% (inactive)
same,inhibition,[3],-3% (inactive)
same,growth inhibition,[4],98% (active)
same,outcome,[5],inactive
same,outcome,[6],inactive
same,outcome,[7],inactive
Cc1[nH]c(/C=C2\C(=O)Nc3ccc(S(=O)(=O)Cc4c(Cl)cccc4Cl)cc32)c(C)c1C(=O)N1CCC[C@@H]1CN1CCCC1,growth inhibition,[1],92% (active)
same,inhibition,[2],33% (inactive)
same,inhibition,[3],-1% (inactive)
same,growth inhibition,[4],85% (active)
same,outcome,[5],inactive
same,outcome,[6],inactive
same,remaining activity,[8],123% (inactive)
same,AC50,[9],9.34 µM (active)
same,outcome,[10],inactive
same,AC50,[11],26.4 µM (active)
same,AC50,[12],23.5 µM (active)
same,AC50,[13],9.34 µM (active)
same,AC50,[14],8.33 µM (active)
same,AC50,[15],8.33 µM (active)
same,AC50,[16],5.9 µM (active)
same,outcome,[17],inactive
same,fold change,[18]; [22],1.1 (inactive)
same,fold change,[18]; [23],1.29
same,cell count,[18]; [24],5950
same,cell count,[18]; [25],5410
same,SSMD,[19],0.661
same,cell count,[19],7510
same,plate-normalised HSF1 focus index,[19],1.05 (inactive)
same,z-score,[20],-0.7 (inactive)
NS(=O)(=O)c1ccc(Nc2nccc(-c3c(-c4cccc(NC(=O)c5c(F)cccc5F)c4)nn4ccccc34)n2)cc1,growth inhibition,[1],89% (active)
same,inhibition,[2],83% (active)
same,inhibition,[3],-7% (inactive)
same,growth inhibition,[4],93% (active)
same,outcome,[6],inactive
same,outcome,[7],inactive
COc1ccc(Nc2ncc(Cl)c(Nc3cccnc3C(N)=O)n2)cc1N1CCN(C)CC1,growth inhibition,[1],97% (active)
same,inhibition,[2],77% (active)
same,inhibition,[3],6% (inactive)
same,growth inhibition,[4],95% (active)
same,outcome,[6],inactive
same,outcome,[7],inactive
NCCCNc1nc(Nc2cccc(C(N)=O)c2)c2c(=O)[nH]ccc2n1,growth inhibition,[1],49% (inactive)
same,inhibition,[2],9% (inactive)
same,inhibition,[3],-3% (inactive)
same,growth inhibition,[4],99% (active)
same,outcome,[5],inactive
same,outcome,[6],inactive
CS(=O)(=O)Cc1ccc(Nc2nccc(N3CCCc4cc(NC(=O)Nc5cccc(C(F)(F)F)c5)ccc43)n2)cc1,growth inhibition,[1],99% (active)
same,inhibition,[2],46% (inactive)
same,inhibition,[3],-4% (inactive)
same,growth inhibition,[4],102% (active)
same,outcome,[6],inactive
same,outcome,[7],inactive
Cc1cccc(Nc2nc(NCCCCN)nc3cc[nH]c(=O)c23)c1,growth inhibition,[1],97% (active)
same,inhibition,[2],34% (inactive)
same,inhibition,[3],0% (inactive)
same,growth inhibition,[4],98% (active)
same,outcome,[5],inactive
same,outcome,[6],inactive
O=C(Nc1cccc(-c2nn3ncccc3c2-c2ccnc(Nc3cccc(-c4cnco4)c3)n2)c1)c1c(F)cccc1F,growth inhibition,[1],98% (active)
same,inhibition,[2],96% (active)
same,inhibition,[3],2% (inactive)
same,growth inhibition,[4],97% (active)
same,outcome,[5],inactive
same,outcome,[6],inactive
CCn1c(-c2nonc2N)nc2c(-c3cccc(NC(=O)Nc4cccc(Cl)c4)c3)ncc(OCCCN)c21,growth inhibition,[1],78% (active)
same,inhibition,[2],9% (inactive)
same,inhibition,[3],-1% (inactive)
same,growth inhibition,[4],91% (active)
same,outcome,[5],inactive
same,outcome,[6],inactive
CCN(CC)CCOc1ccc(Nc2ncc3cc(-c4c(Cl)cccc4Cl)c(=O)n(C)c3n2)cc1,growth inhibition,[1],91% (active)
same,inhibition,[2],72% (active)
same,inhibition,[3],1% (inactive)
same,growth inhibition,[4],90% (active)
same,outcome,[6],inactive
same,outcome,[7],inactive
same,AC50,[9],0.417 µM (active)
same,AC50,[11],2.96 µM (active)
same,AC50,[12],4.18 µM (active)
same,AC50,[14],1.86 µM (active)
same,AC50,[15],20.9 µM (active)
same,AC50,[16],4.68 µM (active)
same,IC50,[17],2.95 µM (active)
same,fold change,[18]; [22],1.1 (inactive)
same,fold change,[18]; [23],0.543
same,cell count,[18]; [24],761
same,cell count,[18]; [25],694
same,SSMD,[19],-11.2
same,cell count,[19],5360
same,plate-normalised HSF1 focus index,[19],0.335 (inactive)
same,outcome,[21],inactive
same,z-score,[20],-1.38 (inactive)
NS(=O)(=O)c1cccc(Nc2nccc(-c3c(-c4cccc(NC(=O)c5c(F)cccc5F)c4)nn4ccccc34)n2)c1,growth inhibition,[1],97% (active)
same,inhibition,[2],81% (active)
same,inhibition,[3],2% (inactive)
same,growth inhibition,[4],98% (active)
same,outcome,[5],inactive
same,outcome,[6],inactive
CN1CCN(c2ccc(Nc3nccc(-c4c(-c5cccc(NC(=O)c6c(F)cccc6F)c5)nn5ccccc45)n3)cc2)CC1,growth inhibition,[1],98% (active)
same,inhibition,[2],86% (active)
same,inhibition,[3],-3% (inactive)
same,growth inhibition,[4],98% (active)
same,outcome,[5],inactive
same,outcome,[6],inactive
CCn1c(-c2nonc2N)nc2c(-c3cccc(NC(=O)Nc4cccc(C#N)c4)c3)ncc(OCCCN)c21,growth inhibition,[1],80% (active)
same,inhibition,[2],37% (inactive)
same,inhibition,[3],0% (inactive)
same,growth inhibition,[4],92% (active)
same,outcome,[5],inactive
same,outcome,[6],inactive
